# Source: PubChem BioAssay
# Values without a mark were called inactive. How the calls were made is not given here.
# Target: Pantothenate synthetase (Mycobacterium tuberculosis (strain ATCC 25618 / H37Rv)) (UniProt P9WIL5)
# Assay: Recombinant Mtb pantothenate synthetase (PanC) inhibitors, coupled enzyme, confirmatory (AID 375);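 further: 0% = full reaction with vehicle and 100% = no enzyme background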
# Conditions: coupled enzyme assay; at 10 µM, active compounds read high
# Chain of Pantothenate synthetase (Mycobacterium tuberculosis (strain ATCC 25618 / H37Rv)) (P9WIL5 whole entry, looked up): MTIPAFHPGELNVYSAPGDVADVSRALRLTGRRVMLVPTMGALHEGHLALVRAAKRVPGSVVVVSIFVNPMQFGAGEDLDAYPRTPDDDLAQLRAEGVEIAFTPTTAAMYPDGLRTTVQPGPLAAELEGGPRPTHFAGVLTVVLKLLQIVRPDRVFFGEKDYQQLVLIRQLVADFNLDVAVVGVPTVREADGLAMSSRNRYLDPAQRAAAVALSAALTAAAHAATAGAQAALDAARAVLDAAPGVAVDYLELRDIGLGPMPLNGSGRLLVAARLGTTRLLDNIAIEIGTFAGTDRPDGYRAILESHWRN
row,SMILES,inhibition
1,CCOC(=O)c1[nH]c(CSc2nnc(-c3ccc(OC)cc3)o2)c(C(=O)OCC)c1C,0%
2,COC(=O)C1=C(C)N(c2ccc(C(=O)OC)cc2)C(=O)C1,0%
3,Cc1cc(-c2nc3ncccc3o2)ccc1N,0%
4,COc1ccc(-c2noc(CCN3C(=O)c4ccccc4C3=O)n2)cc1OC,7%
5,COC(=O)COc1nc(C)c(Br)c(OC)n1,0%
6,COc1ccc(Cc2nc(-c3ccc(NC(=O)c4cccnc4)cc3)no2)cc1,0%
7,Cc1cccc(-n2ncc3c(N4CCC5(CC4)OCCO5)ncnc32)c1,7%
8,Cc1cc(C)n2nc(SCC(=O)N(C)c3ccccc3)nc2n1,1%
9,CCOc1ccc(CN2CCN(c3cc(C)nc4c5c(C)cc(C)nc5nn34)CC2)cc1,0%
10,COCCCNCC(=O)Nc1ccc(OC(F)(F)F)cc1,3%
11,Cc1cc(C(=O)CSc2nnc(-c3ccco3)o2)c(C)n1CC1COc2ccccc2O1 (stereo not given),0%
12,CCNC(=O)N(C(=O)NCC)n1c(C)nnc1C,0%
13,Fc1cccc(Nc2cc(-n3cccn3)ncn2)c1,3%
14,Cc1oncc1C(=O)Nc1ccc(C(F)(F)F)cc1,8%
15,O=C(O)CCCNS(=O)(=O)c1ccc(NCc2ccccc2)c(C(=O)O)c1,0%
16,CCOC(=O)c1cnc(SC2CC(=O)N(c3ccc(OC)c(OC)c3)C2=O)nc1N (stereo not given),0%
17,O=C(Cn1ccc2ccccc2c1=O)NCCC(=O)N1CCN(C(=O)c2ccco2)CC1,9%
18,CC(=O)c1ccc2c3c(cccc13)C(=O)N(c1c(C)nn(C)c1C)C2=O,0%
19,COc1ccc(-c2cn3c(C)c(C(=O)Nc4cc(NC(C)=O)ccc4OC)sc3n2)cc1,4%
20,COc1ccc(OC)c(N2Cc3cc(C)c(C)cc3C2)c1,3%

row,SMILES,inhibition
1,Cc1cc(NC(=O)c2cccc(S(=O)(=O)N3CC(c4ccccc4)CC3=O)c2)no1 (stereo not given),2%
2,O=C1OCCC1Sc1ncnc2sccc12 (stereo not given),0%
3,CC1(C(=O)CSc2nc3ccccc3s2)CCC(=O)O1 (stereo not given),0%
4,CN(C)CCNC(=O)c1ccc(COCC(F)(F)F)cc1,0%
5,Cc1ccc(C(c2sc3ncnn3c2O)N2CC(C)CC(C)C2)cc1 (stereo not given),0%
6,Cc1ccc(C)c2[nH]c(=O)c(CN(CCN3CCCC3)C(=O)Nc3cccc(Cl)c3)cc12,0%
7,COc1ccccc1CNS(=O)(=O)c1ccc(NC(C)=O)cc1,0%
8,CCN=C1SC(CC(=O)Nc2ccccc2)C(=O)N1CC (stereo not given),5%
9,Cc1nc(SCC(=O)c2c[nH]c3ccccc23)n[nH]1,4%
10,COc1cc(NC(=O)C2CC(c3cccc(OC)c3OC)=NO2)cc(OC)c1OC (stereo not given),0%
11,COc1cccc(Oc2ccc(N)cc2)c1,0%
12,CCCCOC(=O)c1cccc(NC(=O)CC)c1,0%
13,NS(=O)(=O)c1cc2c(cc1C(F)(F)F)NC(Cc1ccccc1)NS2(=O)=O (stereo not given),0%
14,COc1ccc(-n2cc(-c3ccccc3)c3c(N4CCN(CCO)CC4)ncnc32)cc1,0%
15,CCOCCCNC(=O)Cn1cc2c(n1)CCCCC2,2%
16,CC(Oc1ccc(Br)cc1)C(=O)N1CCc2ccccc21 (stereo not given),0%
17,Cc1nn(-c2ccccc2)c(Cl)c1C(=O)NCC(=O)O,0%
18,Cn1c(CCCNC(=O)c2ccccc2)nc2ccccc21,2%
19,COc1cccc(/C=N/n2c(C)nc3ccccc32)c1OC,0%
20,CCN(CC)c1ccc(CNc2ccc(Br)cn2)cc1,0%
